Assay [1] concerns the target T1, Serine/threonine-protein kinase D2 (Homo sapiens) (UniProt Q9BZL6).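 Further: mean value of PRKD2 inhibition, from the GSK PKIS screening panel.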
T1 sequence (whole entry): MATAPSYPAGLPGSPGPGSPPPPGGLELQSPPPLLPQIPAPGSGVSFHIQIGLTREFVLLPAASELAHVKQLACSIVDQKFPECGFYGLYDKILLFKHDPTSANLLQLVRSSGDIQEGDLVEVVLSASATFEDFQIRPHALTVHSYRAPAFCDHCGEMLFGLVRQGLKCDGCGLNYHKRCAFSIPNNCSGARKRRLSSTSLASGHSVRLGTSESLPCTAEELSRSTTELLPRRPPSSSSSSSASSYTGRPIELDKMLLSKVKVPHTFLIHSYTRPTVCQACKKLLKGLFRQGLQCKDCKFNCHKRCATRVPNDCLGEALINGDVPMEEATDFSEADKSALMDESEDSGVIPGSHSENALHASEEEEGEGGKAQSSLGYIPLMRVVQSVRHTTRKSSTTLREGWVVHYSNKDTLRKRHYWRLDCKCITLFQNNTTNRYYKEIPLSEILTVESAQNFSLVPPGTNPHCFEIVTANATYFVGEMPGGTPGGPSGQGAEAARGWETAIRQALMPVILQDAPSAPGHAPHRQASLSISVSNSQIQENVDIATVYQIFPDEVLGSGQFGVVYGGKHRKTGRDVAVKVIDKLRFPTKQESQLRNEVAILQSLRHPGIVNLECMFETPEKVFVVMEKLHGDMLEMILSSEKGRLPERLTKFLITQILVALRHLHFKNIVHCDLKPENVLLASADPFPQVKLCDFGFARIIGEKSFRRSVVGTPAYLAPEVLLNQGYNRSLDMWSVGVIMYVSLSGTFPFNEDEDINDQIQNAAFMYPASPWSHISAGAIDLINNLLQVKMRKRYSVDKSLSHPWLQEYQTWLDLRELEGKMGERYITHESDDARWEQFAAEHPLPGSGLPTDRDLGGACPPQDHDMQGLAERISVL
Conditions: at 1 µM.

Assay [2] has as its target T2, Serine/threonine-protein kinase D3 (Homo sapiens) (UniProt O94806).
T2 sequence (whole entry): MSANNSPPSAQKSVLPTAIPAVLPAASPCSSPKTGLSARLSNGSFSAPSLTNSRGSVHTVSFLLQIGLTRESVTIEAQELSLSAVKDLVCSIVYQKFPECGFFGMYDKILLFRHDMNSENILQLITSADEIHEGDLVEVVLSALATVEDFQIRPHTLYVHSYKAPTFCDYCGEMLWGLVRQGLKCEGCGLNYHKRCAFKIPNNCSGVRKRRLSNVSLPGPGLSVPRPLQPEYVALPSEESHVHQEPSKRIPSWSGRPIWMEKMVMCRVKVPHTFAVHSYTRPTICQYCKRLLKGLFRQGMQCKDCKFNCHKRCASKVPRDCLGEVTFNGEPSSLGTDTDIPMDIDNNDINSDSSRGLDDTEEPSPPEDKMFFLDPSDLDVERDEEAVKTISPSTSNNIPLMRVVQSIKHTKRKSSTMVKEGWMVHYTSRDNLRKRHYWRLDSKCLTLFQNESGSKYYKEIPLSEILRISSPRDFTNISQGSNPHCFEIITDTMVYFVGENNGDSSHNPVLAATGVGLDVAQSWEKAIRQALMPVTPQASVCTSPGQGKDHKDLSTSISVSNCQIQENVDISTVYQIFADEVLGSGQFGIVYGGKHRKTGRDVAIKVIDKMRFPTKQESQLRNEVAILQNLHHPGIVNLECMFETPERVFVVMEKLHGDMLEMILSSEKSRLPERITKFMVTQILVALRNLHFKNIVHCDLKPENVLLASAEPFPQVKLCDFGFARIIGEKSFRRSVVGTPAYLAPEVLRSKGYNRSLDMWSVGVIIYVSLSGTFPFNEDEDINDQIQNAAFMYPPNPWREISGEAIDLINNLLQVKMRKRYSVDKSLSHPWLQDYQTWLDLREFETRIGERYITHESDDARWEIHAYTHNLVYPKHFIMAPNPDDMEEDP
Conditions: at 0.1 µM.

The target of assay [3] is T2, Serine/threonine-protein kinase D3 (Homo sapiens). Conditions: at 1 µM.
Assay [4] has as its target T3, cGMP-dependent protein kinase 1 (Homo sapiens) (UniProt Q13976).
T3 sequence (whole entry): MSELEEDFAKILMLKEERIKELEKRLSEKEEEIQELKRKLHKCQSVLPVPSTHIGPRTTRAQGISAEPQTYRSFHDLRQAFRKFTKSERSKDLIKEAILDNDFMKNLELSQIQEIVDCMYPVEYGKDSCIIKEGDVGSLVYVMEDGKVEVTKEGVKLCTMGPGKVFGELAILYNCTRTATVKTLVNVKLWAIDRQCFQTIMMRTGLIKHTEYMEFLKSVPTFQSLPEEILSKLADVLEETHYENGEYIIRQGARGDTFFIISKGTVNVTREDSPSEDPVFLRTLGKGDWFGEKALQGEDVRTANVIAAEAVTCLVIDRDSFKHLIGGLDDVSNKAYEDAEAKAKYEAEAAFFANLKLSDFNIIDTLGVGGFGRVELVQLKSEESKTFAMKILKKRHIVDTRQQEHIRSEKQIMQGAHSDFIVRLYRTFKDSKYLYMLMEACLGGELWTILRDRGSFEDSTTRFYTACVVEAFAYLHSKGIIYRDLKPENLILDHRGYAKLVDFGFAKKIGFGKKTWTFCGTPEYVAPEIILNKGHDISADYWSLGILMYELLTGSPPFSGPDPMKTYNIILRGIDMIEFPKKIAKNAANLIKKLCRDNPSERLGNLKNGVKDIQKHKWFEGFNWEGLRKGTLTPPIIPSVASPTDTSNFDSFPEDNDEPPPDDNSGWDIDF
Conditions: at 0.1 µM.

In assay [5] the target is T3, cGMP-dependent protein kinase 1 (Homo sapiens). Conditions: at 1 µM.
Assay [6] concerns the target T4, cGMP-dependent protein kinase 2 (Homo sapiens) (UniProt Q13237).
T4 sequence (whole entry): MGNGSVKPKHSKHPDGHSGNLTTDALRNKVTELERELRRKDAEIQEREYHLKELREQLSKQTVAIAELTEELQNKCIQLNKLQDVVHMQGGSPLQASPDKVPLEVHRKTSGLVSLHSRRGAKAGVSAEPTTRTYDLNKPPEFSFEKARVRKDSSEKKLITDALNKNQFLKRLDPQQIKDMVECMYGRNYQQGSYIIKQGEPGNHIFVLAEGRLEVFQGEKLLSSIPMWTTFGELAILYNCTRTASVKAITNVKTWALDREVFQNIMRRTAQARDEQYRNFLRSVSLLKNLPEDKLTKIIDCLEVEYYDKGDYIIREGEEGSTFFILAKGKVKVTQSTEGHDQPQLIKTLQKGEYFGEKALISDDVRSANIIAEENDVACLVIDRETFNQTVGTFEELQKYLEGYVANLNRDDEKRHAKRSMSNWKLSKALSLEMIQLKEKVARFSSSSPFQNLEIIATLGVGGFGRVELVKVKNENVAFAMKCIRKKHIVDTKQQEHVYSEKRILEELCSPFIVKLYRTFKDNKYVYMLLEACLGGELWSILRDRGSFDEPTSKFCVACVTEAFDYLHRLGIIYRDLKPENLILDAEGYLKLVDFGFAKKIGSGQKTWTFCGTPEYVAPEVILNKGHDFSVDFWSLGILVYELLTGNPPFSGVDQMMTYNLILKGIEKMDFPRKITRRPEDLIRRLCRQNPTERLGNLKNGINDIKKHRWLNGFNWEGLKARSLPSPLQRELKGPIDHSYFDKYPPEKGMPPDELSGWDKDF
Conditions: at 0.1 µM.

Assay [7] concerns the target T4, cGMP-dependent protein kinase 2 (Homo sapiens). The settings on record: at 1 µM.
Assay [8] addresses T5, cAMP-dependent protein kinase catalytic subunit PRKX (Homo sapiens) (UniProt P51817).
T5 sequence (whole entry): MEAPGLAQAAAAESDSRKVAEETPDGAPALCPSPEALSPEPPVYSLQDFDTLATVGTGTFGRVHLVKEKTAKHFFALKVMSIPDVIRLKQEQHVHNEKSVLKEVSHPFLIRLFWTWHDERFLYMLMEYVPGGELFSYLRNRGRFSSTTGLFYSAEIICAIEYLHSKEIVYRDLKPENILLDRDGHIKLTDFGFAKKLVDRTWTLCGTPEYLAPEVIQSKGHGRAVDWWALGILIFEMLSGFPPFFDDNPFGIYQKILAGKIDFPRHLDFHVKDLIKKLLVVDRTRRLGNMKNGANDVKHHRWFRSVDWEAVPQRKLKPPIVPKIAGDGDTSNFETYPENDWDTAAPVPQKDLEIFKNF
The settings on record: at 0.1 µM.

Assay [9] concerns the target T5, cAMP-dependent protein kinase catalytic subunit PRKX (Homo sapiens). The settings on record: at 1 µM.
Assay [10] deals with Rho-associated protein kinase 1 (Homo sapiens) (UniProt Q13464). The settings on record: at 0.1 µM.
Sequence of Rho-associated protein kinase 1 (Homo sapiens) (Q13464 2-1354 limits assumed): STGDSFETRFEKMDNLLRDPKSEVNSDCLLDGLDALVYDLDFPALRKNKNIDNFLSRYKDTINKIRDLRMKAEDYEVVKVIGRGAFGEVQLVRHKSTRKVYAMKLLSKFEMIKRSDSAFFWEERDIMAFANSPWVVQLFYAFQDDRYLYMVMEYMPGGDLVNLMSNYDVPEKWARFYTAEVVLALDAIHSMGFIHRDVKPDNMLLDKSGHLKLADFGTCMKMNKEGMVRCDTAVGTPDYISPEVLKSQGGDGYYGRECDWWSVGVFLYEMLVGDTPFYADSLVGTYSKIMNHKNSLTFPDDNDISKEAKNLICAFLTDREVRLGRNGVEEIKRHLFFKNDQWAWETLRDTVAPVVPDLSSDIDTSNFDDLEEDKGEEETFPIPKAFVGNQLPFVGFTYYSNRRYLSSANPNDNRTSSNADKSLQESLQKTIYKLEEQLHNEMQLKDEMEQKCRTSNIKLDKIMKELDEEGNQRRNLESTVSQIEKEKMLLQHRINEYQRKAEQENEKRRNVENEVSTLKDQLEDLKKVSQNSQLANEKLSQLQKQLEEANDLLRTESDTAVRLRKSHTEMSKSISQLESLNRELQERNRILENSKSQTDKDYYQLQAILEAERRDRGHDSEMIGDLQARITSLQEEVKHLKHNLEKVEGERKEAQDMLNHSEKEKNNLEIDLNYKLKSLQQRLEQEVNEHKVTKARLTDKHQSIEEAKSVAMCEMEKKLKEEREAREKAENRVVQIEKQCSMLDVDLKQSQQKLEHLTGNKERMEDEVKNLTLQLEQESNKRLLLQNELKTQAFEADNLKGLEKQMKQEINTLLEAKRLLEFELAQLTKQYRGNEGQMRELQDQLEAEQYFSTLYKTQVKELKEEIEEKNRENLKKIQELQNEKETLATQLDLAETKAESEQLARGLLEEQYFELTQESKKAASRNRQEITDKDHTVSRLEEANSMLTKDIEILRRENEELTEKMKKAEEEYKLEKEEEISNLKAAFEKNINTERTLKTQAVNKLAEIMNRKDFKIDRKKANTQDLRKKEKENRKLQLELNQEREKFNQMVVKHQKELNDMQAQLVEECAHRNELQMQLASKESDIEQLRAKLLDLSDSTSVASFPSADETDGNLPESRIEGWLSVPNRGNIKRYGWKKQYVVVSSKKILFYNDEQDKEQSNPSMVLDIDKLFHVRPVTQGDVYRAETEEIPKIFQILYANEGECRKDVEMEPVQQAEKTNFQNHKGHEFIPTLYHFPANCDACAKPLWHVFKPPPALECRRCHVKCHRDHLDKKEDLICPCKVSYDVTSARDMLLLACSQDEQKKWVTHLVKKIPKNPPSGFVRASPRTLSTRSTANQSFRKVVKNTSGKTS

Turning to `NCc1ccc(-c2nc(-c3ccc(Cl)c(O)c3)c(-c3ccncc3)[nH]2)cc1`, the inhibition in assay [1] was 4.23%; in assay [2], 0.72%; in assay [3], 1.93%; in [4], 0.03%; in assay [5], 2.4%; in assay [6] it was -0.25%. In addition, the inhibition in assay [7] is 3.58%; in assay [8], -0.67%; in assay [9] it was -2.14%; in [10], -0.61%.
Turning to `CCn1c(-c2nonc2N)nc2c(C#CC(C)(C)O)nc(CN3CCCC3)cc21`, the inhibition turned out to be 6.86% in [1]; 1.31% in [2]; 6.41% in assay [3]; 4.4% in assay [4]; 10.7% in assay [5]; 5.6% in [6]. In addition, the inhibition in [7] was 37.8%; in assay [8], 10.5%; in [9] it was 42%; in assay [10], 0.15%.
For `CC(=O)Nc1cccc(C#Cc2cncnc2Nc2ccc(OCc3cccc(F)c3)c(Cl)c2)n1`, the inhibition in [1] was -0.67%; in assay [2], -1.15%; in assay [3] it was -1.81%; in [4], 2.8%; in [5], 3.25%; in assay [6] it was 3.49%. The inhibition in assay [7] stood at 6.99%; in [8], 1.81%; in assay [9], 5.08%; in [10], 1.28%.
With `COc1cc2ncn(-c3cc(O[C@H](C)c4ccccc4Cl)c(C(N)=O)s3)c2cc1OC`, the inhibition amounted to 4.06% in assay [1]; 2.93% in assay [2]; 2.62% in [3]; 3.62% in assay [4]; 4.56% in [5]; 3.5% in assay [6]. For the same compound, the inhibition turned out to be 5.66% in assay [7], 2.91% in assay [8] and 1.18% in assay [10].
Consider `Cc1nnc(-c2ccc(C)c(-c3ccc(C(=O)Nc4cccc(C#N)c4)cc3)c2)o1`, for which the inhibition in [1] was determined as 3.13%; in assay [2] it was 2.37%; in assay [3] it was 3.16%; in assay [4], 0.21%; in assay [5], 2.16%; in [6], 1.21%. Further, the inhibition in assay [7] is 3.35%; in assay [8], 0.63%; in [9], 1.68%; in assay [10], -0.21%.
For `Nc1ncnc2occ(-c3ccc(NC(=O)Nc4cc(C(F)(F)F)cc(C(F)(F)F)c4)cc3)c12`, the inhibition worked out at 1.29% in assay [1]; 1.47% in assay [2]; 1.15% in assay [3]; 1.23% in assay [4]; 1.54% in assay [5]; 0.73% in assay [6]. Further, the inhibition in assay [7] was 1.97%; in [8], -0.03%; in [9], -3.64%; in assay [10], 6.3%.
Regarding `Nc1nc(-c2ccccn2)c(-c2ccc3ncccc3n2)s1`, the inhibition in assay [1] was 3.27%; in assay [2], 3.61%; in assay [3], 3.13%; in [4], 0.89%; in assay [5], 3.86%; in assay [6], 1.67%. In addition, the inhibition in [7] stood at 6%; in assay [8], 1.03%; in [9], 1.92%; in [10], 0.46%.
On to `O=C1Nc2ccc(C(=O)c3ccco3)cc2C1=Cc1cc(Cl)c(O)c(Cl)c1`, for which the inhibition in [1] came out at 5.54%; in [2], 3.68%; in [3] it was 6.98%; in assay [4] it was 1.67%; in assay [5] it was 4.46%; in assay [6] it was 1.29%. In addition, the inhibition was determined as 5.93% in [7], 1.34% in assay [8], 2.91% in [9] and 1.44% in [10].
`CCN1CCC(CC(=O)Nc2n[nH]c3nc(-c4cccs4)c(Br)cc23)CC1`: the inhibition in assay [1] was -1.32%; in [2] it was -2.16%; in assay [3] it was -0.88%; in assay [4], -1.47%; in assay [5], -0.36%; in assay [6] it was -0.23%. Besides, the inhibition was 1.17% in [7], -0.98% in [8], 0.48% in [9] and 0.12% in assay [10].

The record behind these values is ChEMBL document CHEMBL1961873, “Compounds: GSK PKIS; Assays: Nanosyn kinase panel” (2012).
